Pf growth 96h: P. falciparum growth inhibition at 96 hours. P. falciparum luciferase reporter growth, 96 h. Potency, µM (top dose mostly 28.7 µM), for inactives: top-dose activity change, negative = inhibition, most hits filed as inhibitors. 6.9% of 320,000 active. AID 504834; further: potency means the concentration at half of the fitted maximal effect
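Two parasite generations (96 h, 37 C, 5% CO2) of compound exposure in infected erythrocytes (0.05% parasitemia, 2% hematocrit). Luciferase-reporter P. falciparum; decreased luminescence indicates inhibited growth, aimed at apicoplast-acting delayed death.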
Pf growth 48h: inhibits P. falciparum growth in the first generation, 48 h; 5.9% of 310,000 active; P. falciparum luciferase growth in erythrocytes, 48 h; Potency, µM (top dose mostly 28.7 µM), for inactives: top-dose activity change, negative = inhibition, actives largely listed as inhibitors; further: potency means the concentration at half of the fitted maximal effect
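Cell-based growth assay: transgenic P. falciparum expressing firefly luciferase, cultured in red cells within RPMI 1640 containing 0.5% w/v Albumax, 24 mM bicarbonate and gentamycin. A drop in luciferase activity indicates inhibition.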
HCMV antiviral: inhibitors of human cytomegalovirus. HFF cells, HCMV-luciferase reporter, 72 h; active compounds read low. activity change, negative = inhibition, % at 57.5 µM. 4.5% of 410,000 active; in the data active means activity change below about -60%; inconclusive means no clear call, values can overlap the other calls; inactive means above about -39%
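After 16 h attachment at 37C, HFF cells received test compound and HCMV-luciferase (1 PFU/cell); reporter luminescence read 72 h later, data normalized against buffer-only and known inhibitor Salinomycin.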
Giardia FBPA inh: inhibitors of Giardia lamblia fructose-1,6-bisphosphate aldolase. A8B2U2. purified Giardia FBPA. Potency, µM (highest dose often 59.6 µM), without a hit: at the highest dose activity, negative = inhibition, actives largely listed as inhibitors. 0.71% of 290,000 active; further: potency means the concentration at half of the fitted maximal effect; nearly all actives have a fitted effect of over 55% in size
Target sequence (A8B2U2 whole entry, looked up): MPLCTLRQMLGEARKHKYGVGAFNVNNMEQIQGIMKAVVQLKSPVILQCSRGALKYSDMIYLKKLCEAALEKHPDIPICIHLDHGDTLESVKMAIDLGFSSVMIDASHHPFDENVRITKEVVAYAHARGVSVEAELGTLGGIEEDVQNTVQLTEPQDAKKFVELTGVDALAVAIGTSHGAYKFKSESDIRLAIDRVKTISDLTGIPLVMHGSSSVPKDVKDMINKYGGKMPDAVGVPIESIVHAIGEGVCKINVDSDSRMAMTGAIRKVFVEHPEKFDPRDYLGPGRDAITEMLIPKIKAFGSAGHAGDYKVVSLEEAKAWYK
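40 nM FBPA preincubated 10 min at RT with compound (up to 57.5 uM final), then substrate plus GAPDH/TPI/NAD/arsenate coupling and diaphorase/resazurin added. Fluorescence read after 20 min at RT, 525/598 nm.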
Sm TGR inh: blocks Schistosoma mansoni thioredoxin glutathione reductase | purified TGR, DTNB reduction, TNB absorbance 405 nm | AID 485364 | Potency, µM (series often up to 114 µM), for inactives: at the top dose activity change, negative = inhibition, hits mostly inhibitors | 3% of 360,000 active | Q962Y6; further: potency means the concentration at half of the fitted maximal effect; nearly all actives have a fitted effect of over 60% in size
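First, TGR (20 nM dispensed) and NADPH were mixed with compound. Second, a 15 min room-temperature incubation followed. Third, further NADPH and then DTNB were added to start the reaction. Finally, TNB absorbance was monitored kinetically.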
* marks the source's active call; other numbers are inactive results; u = inconclusive; x = not tested or not shown; ! = not confirmed by another sample. Only some compounds are listed: those with a hit (about 14% of all), similar ones and a draw of the others. Unless noted, the call rests on the fitted dose curve; in most records, active means well fitted curve in the direction sought with a large enough effect; inconclusive means small, poorly fitted or top-dose-only effect, or another doubt; inactive means no such curve, though single readings can be large; an effect the other way counts as inactive or inconclusive. On the % scale 0 is the no-effect control and ±100 the full control effect.

SMILES | Pf growth 96h | Pf growth 48h | HCMV antiviral | Giardia FBPA inh | Sm TGR inh
O=c1oc(C2(O)CCCCC2)cc2ccc(-c3ccc4[nH]ccc4c3)cc12 | x | x | -93.3* | x | x
Cc1ccc(-c2cccc(CN3CCN(C(C)C)C(CCO)C3)c2)o1 (stereo not drawn) | u | -18.9% | -23.2 | 0.4% | 35.5µM*
CCOC(=O)/C(=N\Nc1ccccc1)P(=O)(c1ccccc1)c1ccccc1 | -0.1% | u | -15.9 | 11.5% | 75.6%
O=C(Cn1c(=O)n(Cc2ccco2)c(=O)c2ccccc21)Nc1cccc(F)c1 | x | x | -3.7 | x | 2.4%
CC(C)N1C(=O)S/C(=C/c2ccc(Sc3nc4ccccc4[nH]3)o2)C1=O | u | u | -84.9* | -22.5% | -21.9%
COC(=O)CCCC1=CC2=C(c3ccccc3)C(=O)C(C)(OC(=O)C3CCCC3)C(=O)C2=CN1Cc1ccc(OC)cc1 (stereo not drawn) | u | u | 5.7 | u | 22.4µM*
CCOC(=O)c1ccccc1NC(=O)CN(c1ccccc1OCC)S(C)(=O)=O | 10.7% | 9.28µM* | -12.2 | 4.1% | 0.0%
COc1cc(OC)cc(C(=O)N[C@H](C(=O)OCC(=O)Nc2ccc(C)cc2C)C(C)C)c1 | 3.8% | 19.5% | -90.3* | 1.8% | 0.0%
CCC(=O)N1CCN(c2nc(-c3ccc(Cl)cc3)cs2)CC1 | -7.0% | 9.7% | u | -8.6% | -2.7%
COc1ccc(NC(=O)CCn2nc(-c3ccc(Cl)cc3)c3ccccc3c2=O)cc1 | x | x | -3.0 | x | -4.0%
C=CCn1c(SCC(=O)NC2CCS(=O)(=O)C2)nnc1-c1ccncc1 (stereo not drawn) | 27.1% | 2.62µM* | 0.0 | -6.8% | -3.7%
C=CCN(Cc1cccc(OC)c1OC)C(=O)Oc1ccccc1 | -21.1% | -17.0% | -19.1 | x | 1.0%
COc1ccc([N+](=O)[O-])cc1NC(=O)c1cn(-c2ccc(C)c(C)c2)c(=O)c2ccccc12 | 11.7µM* | -7.6% | -30.4 | -0.3% | -8.4%
CC(CC(=O)Nc1ccccc1C(F)(F)F)c1ccccc1 (stereo not drawn) | 94.6% | 7.8% | u | 5.1% | 0.3%
O=C(NCc1ccccc1)/C(=C/c1ccco1)NC(=O)c1ccco1 | -2.4% | u | -4.0 | -7.4% | 0.6%
CC(NC(=O)C(Cc1ccccc1)=NO)c1ccccc1 (stereo not drawn) | x | x | 17.2 | x | x
CC1CCN(S(=O)(=O)c2cn(CC(=O)Nc3ccc(F)c(Cl)c3)c(=O)c3ccccc23)CC1 | x | x | -62.8* | x | 39.6%
COc1ccc(C2=NS(=O)(=O)N(C)C(C(=O)Nc3ccc(OC)c(OC)c3)=C2)cc1 | 14.1% | 1.7% | u | -11.7% | -2.8%
C=C1C=CS(=O)(=O)N(C(C)C(=O)OC)C1 (stereo not drawn) | x | x | x | -0.4% | x
COc1ccc(NC(=O)CSc2nnc(CNC(=O)COc3ccc(Cl)cc3)o2)c(OC)c1 | 9.28µM* | 13.1µM* | 39.1 | 5.1% | -30.4%
COc1ccc(-c2noc(-c3cccnc3NCc3ccco3)n2)cc1 | x | x | 98.1 | x | 2.0%
Brc1ccc(Nc2nc3ccccc3n3nnnc23)cc1 | u | x | x | 2.1% | 5.0%
C/C(=N\NC(=O)c1ccco1)c1ccc(-c2ccccc2)cc1 | u | u | 65.1 | 7.9% | -20.0%
CCOC(=O)/C=C/[C@@H](CCc1ccccc1)NC(=O)C(F)(F)F | x | x | -11.6 | x | x
COC(=O)C1=C(c2ccc(-c3ccccc3)c(F)c2)C[C@@H]2CC[C@H]1N2C(=O)N1CCCC1 | u | 14.7µM* | -72.2* | x | 4.3%
SMILES | Pf growth 96h | Pf growth 48h | HCMV antiviral | Giardia FBPA inh | Sm TGR inh
Cc1ccc(OCC(=O)NCC2(N3CCOCC3)CCCCC2)cc1C | x | x | -60.3* | x | -2.7%
O=C1C=C(Nc2ccc(F)cc2)c2ccccc2C1=O | 1.04µM* | 1.85µM* | 34.3 | x | -19.8%
Cc1ccc(N2CC(C(=O)Nc3nnc(SCCC4OCCO4)s3)CC2=O)cc1 (stereo not drawn) | u | u | 6.2 | u | -2.2%
COc1ccc(CCC2(C)NC(=O)N(C(C)C(=O)N3c4ccccc4CC3C)C2=O)cc1 (stereo not drawn) | u | 13.1µM* | 39.7 | x | -2.8%
N#CC(C(=S)Nc1ccccc1)c1nc2ccccc2[nH]1 (stereo not drawn) | 4.65µM* | u | -30.7 | -2.1% | -6.9%
O=C(c1cnccn1)N1CCC[C@@]2(CCN(c3ccccn3)C2)C1 | x | x | x | 0.7% | x
CC(C)(C)OC(=O)C[C@@H]1C/C=C\C[C@H](CC(=O)NCCO)C(=O)N[C@@H](Cc2ccccc2)COC1=O | x | x | -17.6 | x | x
O=C(CCC(=O)NNC(=O)c1ccc(Cl)cc1Cl)NCc1ccccc1 | u | -2.7% | -3.5 | x | 7.2%
Cc1nn(-c2ccc(F)cc2)c(-n2cccc2)c1C(=O)NCCCN1CCN(c2cccc(Cl)c2)CC1 | x | x | -33.4 | x | -1.9%
Cc1ccc(S(=O)(=O)N2CCN(c3nc(C)nc4sc5c(c34)CCC(C)C5)CC2)cc1 (stereo not drawn) | 7.38µM* | u | x | 0.6% | 6.4%
O=C1C([N+](=O)[O-])=C(O)c2cccc3cccc1c23 | 24.5% | -0.1% | x | 25.1µM* | 39.8µM*
CC(C)Oc1ccc(CN2CCC(n3nccc3NC(=O)C3CC3)CC2)cc1 | u | 6.3% | -70.0* | x | 39.9%
COc1ccc(CN(CCN)C2CC(C)N(C)CC2C)cc1 (stereo not drawn) | u | u | 2.8 | u | 0.8%
O=C(OCc1c(-c2ccccc2)ncc2ccccc12)N1CCOCC1 | u | -8.2% | 1.8 | x | -15.4%
Cc1ccc(NC(=O)c2ccc(Br)o2)cc1S(=O)(=O)N(C)C | 21.1% | -2.8% | 33.2 | 0.2% | u
O=C(Nc1ccc(Cl)cc1)c1cc2nc(-c3ccc4c(c3)OCO4)cc(C(F)(F)F)n2n1 | x | x | 6.5 | x | 9.1%
O=C(COC(=O)C1CCN(S(=O)(=O)c2cc([N+](=O)[O-])ccc2Cl)CC1)Nc1ncc(Cl)cc1Cl | u | u | 36.2 | x | 39.8µM*
COc1ccc(C(C(=O)NC2CCCCC2)N(C(=O)CCl)c2ccc(C)cc2)cc1 (stereo not drawn) | 67.4% | -8.4% | -98.9* | 1.8% | 3.5%
O=C(CCn1nc(-c2ccc(Cl)cc2)c2ccccc2c1=O)Nc1cccnc1 | 137.3% | u | -65.5* | -1.9% | -6.2%
COc1cccc(CNc2nc3cc(-c4ccsc4)sc3c(=O)n2C)c1OC | x | x | -68.3* | x | x
CCOC(=O)c1oc2c(CN3CCCCC3C)c(O)ccc2c(=O)c1-c1ccc(OC)c(OC)c1 (stereo not drawn) | u | u | 6.1 | 14.7% | 2.4%
Clc1ccccc1N1CCN(Cc2ccco2)CC1 | 40.3% | 42.3% | 19.2 | 5.4% | -3.7%
O=C1CC(N2CCN(Cc3ccc4c(c3)OCO4)CC2)C(=O)N1Cc1ccc(N2CCCC2=O)cc1 (stereo not drawn) | 9.28µM* | u | 17.6 | 0.0% | -25.7%
O=C(O)c1cc2c(cc1Cl)N1CCCCCC1=NS2(=O)=O | 44.1% | 15.6% | 28.3 | 2.7% | -0.7%
CCn1nnc(NC(=S)NC(=O)c2ccc(-c3cccc(Cl)c3)o2)n1 | -9.0% | -5.6% | -4.1 | u | 12.6µM*
CC(C)c1nc2oc3c(NCCO)ncnc3c2c2c1COC(C)(C)C2 | u | -6.6% | 40.1 | -2.9% | 1.0%
COc1cc2c(cc1NC(=O)/C=C/c1ccccc1)oc1ccccc12 | 3.3% | -2.3% | -64.2* | -2.1% | -23.0%
